# In PubChem BioAssay AID504803 (The Scripps Research Institute Molecular Screening Center, 2011):
# The whole screen tested about 340,000 compounds, of which about 1,700 (0.5%) were called active. The sample holds actives, similar compounds and a random draw of the others, so the mix is not that of the screen. Rule as the data show it: active = inhibition above about 36%; inactive = the rest.
# Biological target: Serine protease HTRA1 (Homo sapiens) (UniProt Q92743)
# Assay: inhibition of human HTRA1 peptidase – biochemical, fluorescence polarization, HTS, primary screen (AID 504803);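 also: 0% = enzyme with DMSO and 100% = wells lacking enzyme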
# Details: recombinant HTRA1, FP-rhodamine activity-based probe, at 5.96 µM, hits give high values
# Serine protease HTRA1 (Homo sapiens), sequence (Q92743 whole entry, looked up): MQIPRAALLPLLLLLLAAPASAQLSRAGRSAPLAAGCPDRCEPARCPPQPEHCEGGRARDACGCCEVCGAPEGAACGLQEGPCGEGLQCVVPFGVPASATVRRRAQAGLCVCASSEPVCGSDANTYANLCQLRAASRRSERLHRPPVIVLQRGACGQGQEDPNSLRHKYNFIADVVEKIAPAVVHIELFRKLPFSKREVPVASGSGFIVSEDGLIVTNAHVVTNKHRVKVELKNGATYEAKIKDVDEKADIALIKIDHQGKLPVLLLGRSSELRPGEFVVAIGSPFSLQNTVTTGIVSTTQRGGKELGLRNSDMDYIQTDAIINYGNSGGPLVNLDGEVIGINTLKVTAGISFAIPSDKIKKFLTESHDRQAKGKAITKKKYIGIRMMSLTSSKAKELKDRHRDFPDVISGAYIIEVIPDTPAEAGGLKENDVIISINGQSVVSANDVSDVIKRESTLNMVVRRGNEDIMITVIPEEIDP
row,SMILES,inhibition
1,CCOc1ccc(/C=N/NC(=O)CSc2ccccn2)cc1O,9.01% (inactive)
2,COc1ccccc1-c1n[nH]nc1C1=CC(=O)CC(C)(C)C1,3.87% (inactive)
3,CNC(=O)c1ccc(CN(C)C(=O)c2cc(C3CC3)nc3c2cnn3C(C)C)cc1,-4.2% (inactive)
4,Oc1c(CN2CCN(c3ccc(F)cc3)CC2)cc(Cl)c2cccnc12,50.4% (active)
5,Cc1nc2ccccc2nc1CC(O)(c1ccccc1)c1ccccc1,-14.1% (inactive)
6,O=C(Cc1ccc(Cl)cc1)NC(=S)Nc1ccccc1O,-31.1% (inactive)
7,CCOC(=O)C=Cc1ccc(C(=O)OCC)[nH]1,0.68% (inactive)
8,COc1cc(OC)c(C(=O)Nc2ccc(N(C)C)cc2)cc1OC,5.76% (inactive)
9,COc1ccc(NS(=O)(=O)c2cc(NC(=O)COc3ccccc3F)ccc2OC)cc1,-13.3% (inactive)
10,COc1ccc(OC)c(-c2csc(NC(=O)C3=NNC(=O)CC3)n2)c1,-2.91% (inactive)
11,Cc1ccc(NS(=O)(=O)c2ccc(N/N=C/c3ccccc3OCC(=O)O)c([N+](=O)[O-])c2)c(C)c1,37.7% (active)
12,COc1ccc(-c2cnc3c(c2)C(=O)N([C@H](C)CO)C[C@@H](C)[C@H](CN(C)Cc2ccccc2)O3)cc1,-5.18% (inactive)
13,COc1cccc(OC)c1C(=O)Nc1nnc(C(C)C)s1,-2.63% (inactive)
14,C[C@@H]1CN([C@H](C)CO)S(=O)(=O)c2ccc(C#C[C@@H](C)O)cc2O[C@@H]1CN(C)Cc1ccc(-c2ccccc2)cc1,-54% (inactive)
15,O=C(c1ccccc1)N1CCN(c2cc(-c3ccccc3)nc3cc(-c4cccc(Cl)c4)nn23)CC1,-11.5% (inactive)
16,Cc1ccc(/C=N/NC(=O)Cn2nc(C)c(Br)c2C)o1,-6.04% (inactive)
17,NS(=O)(=O)c1ccc(CNC(=O)c2cc(S(=O)(=O)N3CCOCC3)ccc2N2CCCC2)cc1,0.13% (inactive)
18,CCCn1c(N)c(C(=O)CSc2nnc(Cc3cccs3)n2C2CC2)c(=O)[nH]c1=O,3% (inactive)
19,Cc1cc([N+](=O)[O-])ccc1NS(=O)(=O)c1ccccc1,-0.9% (inactive)
20,COc1ccc(C(=O)c2oc3ccc(Br)cc3c2NC(C)=O)cc1,-1.73% (inactive)

row,SMILES,inhibition
1,CCCc1c(C)nc2scc(-c3ccc(Cl)cc3)n2c1=O,0.07% (inactive)
2,COc1cccc(/C=N/Nc2ccc(S(=O)(=O)Nc3ccccc3C(=O)O)cc2[N+](=O)[O-])c1O,40.5% (active)
3,Cc1ccn2c(-c3csc(Nc4ccc(C(=O)O)cc4)n3)c(C)nc2c1,-2.27% (inactive)
4,c1ccc(CNCc2ccc(CNCc3ccccc3)cc2)cc1,2.32% (inactive)
5,COCCNC(=O)/C(C#N)=C/c1cccc(OCc2ccccc2)c1,-21.2% (inactive)
6,C[C@H]1CN([C@@H](C)CO)C(=O)CCCn2nncc2CO[C@@H]1CN(C)Cc1ccc(Oc2ccccc2)cc1,-3.08% (inactive)
7,CCCCN1C[C@H](c2ccc(Br)cc2)[C@@H](CC(=O)Nc2ccc(Br)cc2)C1=O,-22.8% (inactive)
8,Cc1c(CCC(=O)O)c(=O)oc2c(C)c(OCc3ccccc3Cl)ccc12,-1.83% (inactive)
9,COc1ccccc1C1=Nc2cccc3cccc(c23)N1,60.3% (active)
10,C[C@H]1CN([C@@H](C)CO)C(=O)c2cc(C3=CCCCC3)cnc2O[C@@H]1CN(C)C(=O)Cc1ccccc1,-0.1% (inactive)
11,C[n+]1ccc(/C=C/c2c[nH]c3ccccc23)cc1,2.74% (inactive)
12,O=C(COC(=O)/C=C/c1cccc(Cl)c1)NCCc1ccccc1,4.91% (inactive)
13,O=C(CCCN1C(=O)C(c2ccccc2)Oc2cccnc21)Nc1ccccc1Br (centres undefined),-5.83% (inactive)
14,Oc1ccc(CNc2ccccc2O)cc1,52.1% (active)
15,Nc1nonc1-n1nnc(C(=O)N/N=C/c2c[nH]c3ccccc23)c1-c1ccccc1,-3.11% (inactive)
16,O=C(Nc1cc(S(=O)(=O)N2CCOCC2)ccc1Cl)c1cc(=O)c2ccccc2o1,-4.07% (inactive)
17,CN1OC[C@@H]2CN[C@H](c3ccc(-c4ccccc4)cc3)C[C@@H]21,-1.81% (inactive)
18,CCN(CC)C(=O)C1=C(C)N(Cc2ccc(F)cc2)C(=O)C(CC(=O)NC2CCCC2)C1 (centres undefined),1.89% (inactive)
19,Cc1ccc(Nc2ccccc2N)cc1,47.8% (active)
20,O=C(NCCS(=O)(=O)N1CCN(c2ccccc2)CC1)c1cc(=O)c2ccccc2o1,1.65% (inactive)

row,SMILES,inhibition
1,O[C@H]1C[C@H](c2ccc(Cl)cc2)N(Cc2cccs2)C[C@@H]1n1cc(C2CC2)nn1,-46% (inactive)
2,COc1ccc(/C=C/C(=O)c2cc(Br)ccc(=O)c2O)cc1,61% (active)
3,CC(=O)Nc1ccc(S(=O)(=O)Nc2ccc(N3CCCCC3)cc2)cc1,52.4% (active)
4,NNc1cccc(C=Cc2ccccc2)cc1=O,61.4% (active)
5,CCN1CCN(C(c2cccnc2)c2cc(Cl)c3cccnc3c2O)CC1 (centres undefined),42% (active)
6,Cc1cc(-c2csc(N)n2)c(C)n1-c1ccccc1,52.5% (active)
7,CC(C)CC1C(=O)N(Cc2cn(CC3CCCCC3)nn2)CCS(=O)(=O)N1Cc1ccc(-c2ccc(Cl)cc2)cc1 (centres undefined),-45.3% (inactive)
8,CCN1C(=O)[C@H]2[C@@H](c3ccccc3)N[C@]3(CCCN(Cc4ccc(C)cc4)C3=O)[C@H]2C1=O,-0.19% (inactive)
9,Cc1ccc(-c2ccc(CN3C(C(C)C)C(=O)N(Cc4cn(CCC5OCCO5)nn4)CCS3(=O)=O)cc2)cc1 (centres undefined),-29.6% (inactive)
10,CSC(=S)N/N=C/c1c[nH]c2ccccc12,48.9% (active)
11,Cc1cc2cc3n(c2nn1)N=C(Cl)CC3,3.25% (inactive)
12,COc1cc(O)c2c(=O)c3c(O)c(O)ccc3oc2c1OC,53.9% (active)
13,O=C1[C@H]2[C@@H](c3ccc(C(F)(F)F)cc3)N[C@]3(CCCN(Cc4ccc(Br)cc4)C3=O)[C@H]2C(=O)N1Cc1ccccc1,-35.1% (inactive)
14,O=C(OCc1cn([C@H]2C[C@H](c3ccccc3)N(C(=O)c3cccs3)C[C@@H]2O)nn1)c1ccccc1,-11.7% (inactive)
15,COc1ccc(CNC(=O)/C(C#N)=C/c2cccc(OC)c2OC)cc1,-5.58% (inactive)
16,CCCCCCNC(=O)O[C@H]1CN(C(=O)OC(C)C)N(C(=O)OC(C)C)[C@@H]2CN(S(=O)(=O)c3ccc(C)cc3)C[C@]12O,-18.8% (inactive)
17,COc1ccccc1-c1nc(C(F)(F)F)c(OC)o1,-5.12% (inactive)
18,S=C(NCc1ccco1)NCc1ccccc1Cl,-12.8% (inactive)
19,Oc1ccc(C2Nc3cccc4cccc(c34)N2)cc1,22.9% (inactive)
